Bioassay records from PubChem BioAssay.
The list is not random: actives were taken first. Their share in the collection is about 19%.
BCR signal inh: qHTS Assay to Find Inhibitors of Chronic Active B-Cell Receptor Signaling. ABC-DLBCL IkBa-CBG/CBR reporter, luminescence ratio, 4 h. AID 493014, 2011. Potency, µM (top dose mostly 46.1 µM), inactives show at the top dose activity change, negative = inhibition, usual class: inhibitors. 0.05% of 340,000 active; active = well fitted inhibition curve with a large enough effect in the signal ratio, with a control signal flat, not every such curve was filed as active; inconclusive = small, poorly fitted or top-dose-only effect, or effect the other way, or a change in a side signal; the % refers to the signal ratio;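 note: potency is the fitted concentration of half-maximal effect; plate controls were basal doxycycline-induced cells for no effect and cells given 10 µM MG132 for full effect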
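Concentration-response series (up to 46 uM) were applied to TMD8 dual-reporter cells for 4 h at 37C with doxycycline. Green/red ratio, after filter-overlap correction, defined %Activity; red signal alone was normalised to basal cells and zero luminescence.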
IL1B secr inh: qHTS for Inhibitors of Inflammasome Signaling: IL-1-beta AlphaLISA Primary Screen; THP-1 LPS/ATP IL-1B secretion, AlphaLISA, 16 h; active compounds read low; activity change, % at 57.5 µM; 4.7% of 360,000 active; AID 743279, 2014; in the data active = activity change below about -50%; inconclusive = mostly about -30% to -49%; note: % is set by controls: 0 for no effect and ±100 for the full control effect
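THP-1 cells pretreated 1 hr with compounds (up to 57.5 uM final), then stimulated with LPS (250 ng/mL final) plus ATP (1.25 mM final); secreted IL-1B measured by AlphaLISA after 16 hr, decreased signal indicating inhibition.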
SW480 rereplic: A quantitative high throughput screen for small molecules that induce DNA re-replication in SW480 colon adenocarcinoma cells | SW480 DNA re-replication, Hoechst DNA content imaging, 48 h | Potency, µM (series often up to 46.1 µM), for the others: at the highest dose re-replication activation, hits mostly activators | 1.8% of 340,000 active; note: potency is the fitted concentration of half-maximal effect; % of control where 0% means no effect; nearly all actives have a fitted effect of over 55% in size
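Quantitative HTS format with DMSO vehicle controls; 48 hr drug incubation at 37 C, then 40 min Hoechst staining and scanning imager measurement at 405 nm excitation.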
DT40 TDP1 CPT: qHTS for Inhibitors of human tyrosyl-DNA phosphodiesterase 1 (TDP1): qHTS in cells in presence of CPT; chicken DT40 Tdp1-/-;hTDP1 cells + 20 nM CPT, ATP luminescence, 48 h; Potency, µM (titrated, usually from 46.2 µM), for inactives: at the highest dose activity change, negative = growth inhibition, usual class: inhibitors; 12% of 420,000 active; AID 686979, 2013; note: potency is the fitted concentration of half-maximal effect; % is set by controls: 0 for no effect and ±100 for the full control effect; nearly all actives have a fitted effect of over 55% in size
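Chicken DT40 Tdp1-/- cells stably complemented with human TDP1 were seeded at 400 cells/well in medium containing 20 nM camptothecin, exposed to pin-transferred compounds, and grown at 37 °C for at least 48 hr. Viability was read as ATP luminescence.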
MCF10A rereplic: A quantitative high throughput screen for small molecules that induce DNA re-replication in MCF 10a normal breast cells; MCF 10A DNA re-replication, Hoechst nuclear intensity, 48 h; Potency, µM (titrated, usually from 46.1 µM), for inactives: top-dose activity, positive = re-replication, most hits filed as activators; 2.9% of 350,000 active; AID 624296, 2012; note: potency is the fitted concentration of half-maximal effect; % of control where 0% means no effect; nearly all actives have a fitted effect of over 50% in size
TDP1 cell noCPT: qHTS for Inhibitors of human tyrosyl-DNA phosphodiesterase 1 (TDP1): qHTS in cells in absence of CPT. DT40 Tdp1-/- hTDP1 cells, no CPT, ATP luminescence, 48 h. Potency, µM (doses to about 46.2 µM), for inactives: at the top dose activity change, negative = growth inhibition, actives largely listed as inhibitors. 15% of 420,000 active. AID 686978, 2013; note: potency is the fitted concentration of half-maximal effect; % is set by controls: 0 for no effect and ±100 for the full control effect; nearly all actives have a fitted effect of over 55% in size
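Stably hTDP1-transfected Tdp1-null chicken DT40 cells were treated with library compounds minus camptothecin and grown for at least 48 hr at 37 °C, after which cellular ATP was quantified by luminescence.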
* hit, by the source's call; u = inconclusive; x = no result shown; [ ] = remark or other dose. Unless noted, calls come from the whole dose curve; as a rule, active = well fitted curve in the direction sought with a large enough effect; inconclusive = small, poorly fitted or top-dose-only effect, or another doubt; inactive = no such curve, though single readings can be large; an effect the other way counts as inactive or inconclusive.

SMILES	BCR signal inh	IL1B secr inh	SW480 rereplic	DT40 TDP1 CPT	MCF10A rereplic	TDP1 cell noCPT
CCOC(=O)N1C2=NC(C(=O)OC)=C(C(=O)OC)[C@@H]3N(C)c4ccc(OC)cc4[C@]23C[C@H]1C(=O)OC	x	5.4	-8.1%	u	10.2%	u
Cn1c(=O)n(C)c2cc(NC(=O)Cc3ccccc3[N+](=O)[O-])ccc21	-7.6%	13.3	-3.4%	4.0%	1.4%	u
O=C(Nc1ccc(N2CCN(C(=O)c3ccc(Cl)cc3)CC2)cc1)c1ccc([N+](=O)[O-])o1	u	-106.7*	u	2.91µM*	u	1.16µM*
COc1cc(O)c(C(CC(=O)N2CCCC(C)C2)c2ccc(N(C)C)cc2)c(OC)c1 (configuration not stated)	-16.1%	-22.5	-21.1%[9.22 µM]	u	-4.9%	u
COc1ccccc1C(=O)Nc1ccc(C(=O)OCc2cc(=O)n3nc(C4CC4)sc3n2)cc1	x	x	x	-15.2%	x	-19.9%
C#CCOCC1CNC(=S)O1 (configuration not stated)	x	3.3	x	9.6%	x	-12.6%
CCCCNC(=O)C(NC(=O)c1ccc(-c2ccccc2)cc1)C(=O)c1ccccc1 (configuration not stated)	x	29.6	x	u	x	u
N#Cc1ncn(C2OC(CO)C(O)C2O)c1N (configuration not stated)	x	-6.5	x	5.8µM*	x	5.8µM*
CCOC(=O)c1c(NC(C)=O)sc2c(O)cccc12	u	17.4	-14.8%	6.1%	0.6%	0.1%
O=C1c2ccccc2C(=O)N1c1ccc(S(=O)(=O)N2CCOCC2)cc1	x	x	x	-2.2%	x	3.4%
COC(=O)[C@]12CCCCC=C1N(Cc1ccco1)C(=O)[C@H](CC(=O)NCc1ccccc1)C2	x	-10.8	x	-23.0%	x	-23.3%
COCCNC(=O)c1cnc2sc(N3CCCCC3)nn2c1=O	x	x	x	1.1%	x	-3.8%
CC1=C(C(=O)Nc2ccccc2C(=O)N2CCN(c3ccccc3)CC2)SCCO1	x	14.6	x	u	x	18.4µM*
CC(=O)C(Sc1ncnc2sc3c(c12)CCCC3)C(C)=O	0.4%	27.5	-0.2%	13µM*	4.1%	u
COc1ccc(C(=O)N/C(=C\c2ccco2)C(=O)OCc2ccco2)cc1	-4.0%	6.1	0.5%	-16.3%	1.2%	u
CCOC(=O)c1ccccc1NC(=O)c1cnc(N2CCOCC2)c2ccccc12	x	x	x	u	x	16.4µM*
CCCCC(=NCCc1c(C)[nH]c2ccc(OC)cc12)C1=C(O)CC(c2ccccc2)CC1=O (configuration not stated)	u	9.4	7.31µM*	4.11µM*	2.59µM*	4.11µM*
COc1ccc(-c2nc3cnc(N4CCNCC4)nc3n(-c3ccccc3)c2=O)cc1	x	x	x	20.6µM*	x	14.6µM*
Cc1ccc(-n2nnnc2-c2cnn(-c3ccc(F)cc3)c2C(F)(F)F)cc1	0.6%	-14.2	-0.1%	13µM*	13.7%	u
CCn1c(=N)c(C(=O)NC2CCCCC2)cc2c(=O)n3cc(C)ccc3nc21	x	x	x	6.1%	x	4.4%
CC(C)(C)CC(C)(C)N=C1Nc2cc(Cl)c(Cl)cc2N[C@]12C[C@H]1CCCC(=O)N3CC[C@@H](C2)[C@@H]13	x	x	x	u	x	11.2µM*
COc1ccccc1N1C(=NC(=O)COc2ccccc2)SC2CS(=O)(=O)CC21 (configuration not stated)	-8.3%	8.8	-4.9%	1.0%	-6.8%	-1.2%
